# Source: PubChem BioAssay (NCI)
# Compounds without any hit were thinned out: in the full panel of roughly 83,000, 20% have a hit.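 In brief: 96-well plates, 48 h treatment, single concentration, percent growth endpoint.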 A number with no mark means an inactive call. Activity calls are given as the source filed them.
# System: PC-3 prostate
# Test: NCI-60 one-dose screen, 48 h (100 = growth as untreated, 0 = no growth, -100 = all killed)
# Conditions: 10 µM unless noted
# Protocol: Growth inhibition of the PC-3 human tumor cell line is measured as a screen for anti-cancer activity. Cells are grown in 96 well plates and exposed to the test compound for 48 hours. Compounds are tested at a single concentration, which is 10^-5 M for most compounds. The reported endpoint is percent growth (GI% or GIPRCNT), where numbers from 0 - 100% represent growth inhibition, and numbers from -100% - 0 represent cell death. For example, a value of 40 represents 60% growth inhibition. A value of 0 means no net growth occurred over the course of the experiment. A value of -40 indicates 40% of cells at the beginning of the experiment died by the end of the experiment. A value of -100 means all cells are dead at the end of the experiment.
# NCI-60 Human Tumor Cell Lines Screen was performed using the standard one-dose NCI protocol, which is described in more detail at https://dtp.cancer.gov/discovery_development/nci-60/default.htm.
# Compounds with GIPRCNT values below 10 were considered active. Activity score was based on GIPRCNT using the following formula: […]
# Score is 0 for GIPRCNT values of 100 or above, 50 for GIPRCNT values of 0, and 100 for GIPRCNT values of -100.
row,SMILES,growth
1,CCN(c1ccc(C(=O)N2CCN(c3ccccc3)CC2)cc1)S(C)(=O)=O,101%
2,CN1CCN(c2ccc3nc(-c4ccc5nc(-c6ccc(C(F)(F)F)cc6)[nH]c5c4)[nH]c3c2)CC1,30.2%
3,O=C1/C(=C/c2ccc([N+](=O)[O-])cc2)Oc2ccc(O)cc21,87.9%
4,COc1cc(-c2nc(SC(C)C)nc(Nc3cccc(C)c3)c2C#N)cc(OC)c1OC,98.6%
5,CCCCC(CCCC)(S(=O)(=O)CC)S(=O)(=O)CC,91.6%
6,CC(C)(C)[Si](C)(C)OC1[C@@H](COC(=O)NC(=O)CCl)O[C@@H](n2cnc3c(N)ncnc32)[C@H]1O[Si](C)(C)C(C)(C)C (stereo not given in full),-59.9% (active)
7,Cc1cc(NS(=O)(=O)c2ccc(NC(=O)COc3ccc(-c4cc5ccccc5[nH]4)cc3)cc2)no1,13.3%
8,CC1=CN2C(=NC3=C(CCCC/C3=C\c3ccccc3)C2c2ccccc2)S1 (stereo not given),99.2%
9,COc1cc(-c2nc3ccccc3o2)cc(CN2CCN(c3ccccc3)CC2)c1O,40.4%
10,C=CC(=O)N1CC2(CCC(n3nc(-c4ccc(Oc5ccccc5)cc4)c4c(N)ncnc43)CC2)C1,-19.6% (active)
11,O=C1c2c(c3c4cc(Br)ccc4[nH]c3c3ccc4ccccc4c23)C(=O)N1O,79%
12,O=C1/C(=C/c2ccc(Oc3ccccc3)cc2)N=C(c2ccccc2)N1CCc1cccs1,62.1%
13,CCOC(=O)c1c(Cl)c2c(n1Cc1ccc(OC)cc1)-c1oncc1CCC2,58.6%
14,O=C1c2cc(S(=O)(=O)O)ccc2C(=O)c2c1cccc2[N+](=O)[O-],96.3%
15,Cc1ccc(S(=O)(=O)N2CCc3ccc(O)c4c3C2Cc2cc(Cl)ccc2-4)cc1 (stereo not given),65.7%
16,COC(=O)c1c2c(c(C)[n+]([O-])c1C)C(=O)C(NCc1ccc(O)cc1)=CC2=O,7.51% (active)
17,COC(=O)[C@H]1CCCN1C(=O)[C@H]1CCCN1C(=O)[C@@H](Cc1c[nH]c2ccccc12)NC(=S)Nc1cc(C(F)(F)F)cc(C(F)(F)F)c1,34%
18,CC1SC(c2cccc(Oc3ccccc3)c2)N(CCc2cccs2)C1=O (stereo not given),2.18% (active)
19,CN1CCc2c(Sc3ccc(C(=O)NO)cc3)c3ccccc3n2C1,20.8%
20,NC(=O)c1cc(I)ccc1NC(=O)COc1ccc(Cl)cc1Cl,86.4%

row,SMILES,growth
1,CCCOC(=O)c1ccc2c(c1)[N+](=O)C(C(=O)c1ccccc1)=C(C(F)(F)F)[N+]2=O,-91.5% (active)
2,Nc1nc(-c2ccnc(Cl)c2)nn1-c1nc2ccccc2s1,102%
3,O=C1c2ccccc2-c2nnc(-c3ccc(Br)cc3)cc21,51.3%
4,O=C(CC(O)c1ccccc1)Nc1ccccn1 (stereo not given),93.2%
5,O=C1C=CC(=O)N1CCCCCCCCCCN1C(=O)C=CC1=O,82.2%
6,NC(=O)c1nc2c([nH]c1=O)CCCC2,101%
7,O=C1OCC2=C1C(c1ccc3c(c1)OCO3)CC(=O)N2c1cccc(Cl)c1 (stereo not given),102%
8,CCCCCCCC/C=C\CCCCCCCCOc1cccc(CC(=O)NCC[N+]2(C)CCCC2)c1,36.3%
9,O=C(N/N=C/c1ccc(F)cc1)c1[nH]c2ccc(I)cc2c1-c1ccccc1,20.6%
10,COc1cc(Cn2cc(F)c(=O)[nH]c2=O)cc(OC)c1,101% [50 µM]
11,O=S(=O)(Nc1ccccc1Cl)c1ccc(-c2cnc(C3CC3)o2)cc1,19.6%
12,COc1cc2cc(Oc3ccc(NC(=O)Nc4ccc(Cl)c(C(F)(F)F)c4)cc3)c(C)nc2cc1OCCN1CCCCC1,-55.3% (active)
13,COc1nc2c(cc1S(=O)(=O)c1ccccc1)CCc1c-2cnn1-c1cccc(Cl)c1,64.4%
14,Cc1ccc(S(=O)(=O)c2ccc3[nH]c(=O)[nH]c(=O)c3c2)cc1,86.2%
15,COc1ccc(OC2=C(C#N)C(=N)N3c4ccccc4Sc4ccccc4C3N2)cc1 (stereo not given),88.9%
16,COc1ccccc1-n1c(SCc2cc(OC)c(OC)c(OC)c2)nc2ccc(Cl)cc2c1=O,19.6%
17,Cc1ccc(N=c2nc3sc4c(C)ccc(C)c4n3c(N)c2C#N)cc1,88%
18,COc1ccc(-c2nc3sc(C)cn3c2/C=C/C(=O)c2cc(OC)c(OC)c(OC)c2)cc1,19%
19,O=[N+]([O-])c1ccc(O)c2ncccc12,37.9%
20,NC(=O)c1cc(I)ccc1NC(=O)COc1ccccc1,43.4%
